Measured values: paper PMC5540273 (PLoS ONE, 2017)

Key:
Settings in all cases: concentration: 1 μM,replicates: in singlicate; n = 1
SNARK = system: T1, SNARK
T1 construct: gene NUAK2

SNRK = system: SNRK
SRC = system: SRC
SRMS = system: SRMS
SRPK1 = system: SRPK1
SRPK2 = system: SRPK2
SRPK3 = system: SRPK3
STK16 = system: STK16
STK33 = system: STK33
STK35 = system: STK35
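Note: KINOMEscan kinase panel screen.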

Row | Structure (SMILES) | %Inh (SNARK) [%] | %Inh (SNRK) [%] | %Inh (SRC) [%] | %Inh (SRMS) [%] | %Inh (SRPK1) [%] | %Inh (SRPK2) [%] | %Inh (SRPK3) [%] | %Inh (STK16) [%] | %Inh (STK33) [%] | %Inh (STK35) [%]
1 | Cc1ccn2nc(-c3ccc(F)cc3)c(-c3ccncc3)c2c1.Cl [GW457859] | 7 | 52 | 0 | 0 | 13 | 68 | 0 | 1 | 0 | 0
2 | COc1cccc(C2=C(Nc3cccc(Cl)c3)C(=O)NC2=O)c1 [SB-341556] | 47 | 9 | 0 | 0 | 42 | 0 | 24 | 14 | 0 | 94.9
3 | C[C@@H](Oc1cc(-n2cnc3ccc(-c4ccncc4)cc32)sc1C(N)=O)c1ccccc1Cl [GSK483724] | 51 | 0 | 5 | 0 | 73 | 0 | 25 | 80 | 19 | 0
4 | COc1cccc(OC)c1C(=O)Nc1cccc(-c2nn3ccccc3c2-c2ccnc(Nc3cccc(F)c3)n2)c1 [GSK361065] | 91.2 | 0 | 21 | 0 | 28 | 0 | 4 | 29 | 26 | 0
5 | O=C1NCCc2[nH]c(-c3ccncc3)cc21 | 87 | 12 | 6 | 0 | 0 | 0 | 4 | 33 | – | 68
6 | CN(c1ccc2c(c1)nc(NCc1ccc(F)cc1)n2C)c1ccnc(Nc2ccc(CS(C)(=O)=O)cc2)n1.Cl [GW813244] | 0 | 0 | 64 | 56 | 41 | 0 | 67 | 46 | 0 | 15
7 | CC(C)c1nc(-c2cccc(NS(=O)(=O)c3ccccc3)c2)c(-c2ccnc(Nc3ccc4c(c3)CN(C)CC4)n2)s1 [GSK1649598] | 35 | 1 | 100 | 99.5 | 49 | 0 | 0 | 28 | 94.8 | 63
